# High-throughput results as filed in PubChem BioAssay.
# NPC1 prom act: NPC1 promoter activation. Huh7 NPC1 promoter luciferase reporter, 24 h. Potency, µM (highest dose often 9.22 µM), for inactives: at the top dose activation, most hits filed as activators. 320,000 tested, 2.4% active; further: % of control where 0% means no effect; nearly all actives have a fitted effect of over 60% in size
#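 Luminescence from an NPC1 promoter-driven luciferase reporter in stably transfected Huh7 cells was measured after 24 h compound treatment at 37 °C, followed by 10 min ambient incubation with luciferase detection reagent.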
# ELG1 genotox: induces genotoxicity in HEK293T cells with luciferase-tagged ELG1 | 330,000 tested, 1.3% active | HEK293T ELG1-luciferase reporter, luminescence, 16 h | Potency, µM (doses to about 46 µM), for the others: at the top dose activity change, positive = activation, most hits filed as activators; further: % of control where 0% means no effect; nearly all actives have a fitted effect of over 60% in size
#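 HEK293T cells expressing luciferase-tagged ELG1 were exposed to compound or DMSO vehicle for 16 hr at 37 °C and 5% CO2. Luciferase activity was then measured with ONE-Glo after 30 min at room temperature.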
# SMN2 splice enh: SMN2 splice variant enhancement | 210,000 tested, 2.8% active | Potency, µM (series often up to 46.1 µM), for inactives: at the highest dose activity change, positive = activation, most hits filed as activators | HEK293 SMN2-luciferase splicing reporter, luminescence, 30-36 h; further: % of control where 0% means no effect; nearly all actives have a fitted effect of over 55% in size
#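 HEK293 cells carry an SMN2 […]–luciferase reporter in which exon 7 inclusion puts luciferase in frame. Cells were plated 10-12 h before compound addition, then incubated 30-36 h at 37C. ONE-Glo luminescence was read; sodium butyrate at 4.5 mM final served as control.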
# ELG1 repair inh: ELG1-dependent DNA repair inhibition | HEK293T ELG1-luciferase reporter, luminescence, 16 h; DNA damage induced by 5-fluorouridine | Potency, µM (doses to about 46.1 µM), for the others: at the top dose activity change, negative = inhibition, hits mostly inhibitors | 330,000 tested, 2.3% active; further: on the % scale 0 is the no-effect control and ±100 the full control effect; nearly all actives have a fitted effect of over 55% in size
#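 Step one: seed 2,000 cells per well. Step two: pin-transfer compound or DMSO alongside 5-fluorouridine. Step three: incubate 16 hr, 37 °C, 5% CO2. Step four: add ONE-Glo, wait 30 min, read luminescence.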
# FLuc counter: firefly luciferase modulation, counter-screen for miR-21 project. purified FLuc, Km substrates, luminescence inhibition. 360,000 tested, 6.9% active. P08659. Potency, µM (doses to about 57.5 µM), for the others: top-dose activity change, negative = inhibition, usual class: inhibitors. AID 588342;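 further: plate controls were vehicle for no effect and reference inhibitor for full effect; nearly all actives have a fitted effect of over 55% in size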
# Target sequence (P08659 whole entry, looked up): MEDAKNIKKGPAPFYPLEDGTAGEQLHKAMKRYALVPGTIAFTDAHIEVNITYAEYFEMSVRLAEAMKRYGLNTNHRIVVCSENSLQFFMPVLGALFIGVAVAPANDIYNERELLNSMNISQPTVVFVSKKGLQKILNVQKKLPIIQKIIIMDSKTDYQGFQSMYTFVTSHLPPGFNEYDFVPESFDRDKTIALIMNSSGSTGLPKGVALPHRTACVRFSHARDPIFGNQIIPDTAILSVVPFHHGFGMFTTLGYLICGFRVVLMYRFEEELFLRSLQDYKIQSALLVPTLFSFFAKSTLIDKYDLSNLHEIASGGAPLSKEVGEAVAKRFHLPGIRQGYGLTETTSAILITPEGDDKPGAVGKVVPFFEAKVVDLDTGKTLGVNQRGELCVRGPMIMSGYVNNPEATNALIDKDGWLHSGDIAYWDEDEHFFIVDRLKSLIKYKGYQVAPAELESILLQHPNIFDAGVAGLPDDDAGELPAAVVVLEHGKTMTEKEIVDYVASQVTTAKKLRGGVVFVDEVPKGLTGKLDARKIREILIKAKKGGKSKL
#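 Purified P. pyralis luciferase (10nM final) with 10uM D-luciferin and 10uM ATP (Km levels) in 50mM Tris acetate pH 7.5, 10mM Mg acetate, 0.01% Tween-20, 0.05% BSA; qHTS 6-point titration, ~60 µM downward; luminescence read.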
# Rab9 prom act: activators of Rab9 promoter | 320,000 tested, 2.8% active | AID 485297 | Potency, µM (doses to about 9.22 µM), for inactives: at the top dose activation, negative = inhibition, hits mostly activators | Huh7 Rab9 promoter-luciferase reporter, luminescence, 24 h; further: % of control where 0% means no effect; nearly all actives have a fitted effect of over 60% in size
#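 Luciferase signal after 10 min detection reagent at ambient indicates Rab9 promoter upregulation; stably transfected Huh7 cells were treated 24 h with compound in DMSO at 37 °C, 5% CO2.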
# Starred values were filed as active, the others as inactive; ? = inconclusive; / = no result given; [ ] = remark or other dose. This is a sample that favours compounds with a hit; in the whole collection about 9.3% have one here. The call rests on the fitted dose curve; in most records, active means well fitted curve in the direction sought with a large enough effect; inconclusive means small, poorly fitted or top-dose-only effect, or another doubt; inactive means no such curve, though single readings can be large; an effect the other way counts as inactive or inconclusive. Potency means the concentration at half of the fitted maximal effect.
SMILES,NPC1 prom act,ELG1 genotox,SMN2 splice enh,ELG1 repair inh,FLuc counter,Rab9 prom act
N/C(=N\N=C\c1ccc2c(c1)OCO2)c1nonc1N,0.4µM*,?,3.5µM*,?,0.95µM*,0.32µM*
O=C(NCCc1ccccc1)c1ccccc1NC(=O)C1CCCO1 (stereo unspecified),1.4µM*,?,3.5µM*,?,?,1.3µM*
COCCNC(=O)CN(C(=O)Cn1nnc2ccccc21)c1ccccc1C,-4%,0%,3%,1%,0%,1%
Cc1cc(C(=O)CNCc2ccco2)c(C)n1-c1ccc(F)cc1,1.6µM*,?,-5%,?,3.4µM*,2µM*
COc1ccc(C(=O)Cn2cnc3ccccc3c2=O)cc1OC,-1%,-6%,/,-1%,-5%,-1%
Cc1cccc(NS(=O)(=O)c2ccc(C(=O)N3CCN(c4ccccc4O)CC3)cc2)c1C,-1%,-11%,/,21µM*,2%,-1%
O=c1oc2ccccc2cc1-c1csc(Nc2nc3c(F)cccc3s2)n1,16%,3%,-28%,?,-19%,-2%
CCN1CCN(c2ccc(Cl)cc2NC(=O)c2ccco2)CC1,-4%,-2%,/,-9%,/,-3%
Cc1cccc(-c2nc(Nc3cccc(O)c3)c3ccccc3n2)c1,0%,-6%,/,?,?,1%
O=C(Nc1ccc(O)cc1)c1cccc(Oc2ccc([N+](=O)[O-])cc2)c1,-6%,-9%,/,-4%,-3%,-2%
COc1cc(C(=O)Nc2cccc(NC(=O)c3ccccc3)c2)cc(OC)c1OC,-1%,-8%,/,?,15µM*,2%
COCCOCCn1c(/C=C/c2ccccc2)nc2ccccc21,1.4µM*,?,13µM*,?,1.7µM*,1.4µM*
CCN(CCCNC(=O)CN(C)S(=O)(=O)c1cccc2nsnc12)c1cccc(C)c1,1%,-8%,-7%,?,-1%,3%
COc1ccc(-c2csc(NC(=O)CN3C(=O)CCC3=O)n2)cc1,3%,2%,28%,8%,?,-6%
Cc1ccc(Cn2nc(C)c(C(=O)NCC(c3cccs3)N3CCOCC3)c2Cl)cc1 (stereo unspecified),-3%,-38%,/,5.6µM*,-1%,-10%
O=C(COC(=O)c1c(F)cccc1F)Nc1ccc2c(c1)OCO2,-1%,2%,/,19%,6.7µM*,0%
CCCc1cc(=O)[nH]c(SCC(=O)Nc2sc3c(c2C#N)CCC(C)C3)n1 (stereo unspecified),-3%,3%,-17%,10%,27µM*,-2%
CCOc1ccc(NC(=O)CN(c2ccc(OC)cc2)S(C)(=O)=O)cc1,?,16µM*,-6%,?,21µM*,26%
O=C(CCN1CCc2ccccc21)c1ccc2c(c1)OCCO2,?,14%,-5%,?,8.5µM*,?
CC(=O)c1cccc(NC(=O)c2cc(-c3cccs3)on2)c1,-2%,?,/,?,0.85µM*,1%
Cc1ccc(S(=O)(=O)N(C)CC(=O)Nc2ccc(C)cn2)cc1,-2%,13%,/,?,-18%,?
Cc1nnc2ccc(-c3cccc(NC(=O)Cc4cccs4)c3)nn12,-2%,?,6%,?,-7%,-5%
Cc1ccc2nc(NC(=O)CCn3cccc3)sc2c1,23%,15%,?,?,-17%,?
Cn1cc(SCC(=O)N2CCOCC2)c2ccccc21,16%,?,22%,?,-6%,18%
O=C(O)c1cccc(NN=C2c3ccccc3-c3ccccc32)c1,1%,15%,0%,?,27µM*,2%
N/C(=N\OC(=O)CCCOc1ccc(Cl)cc1Cl)c1ccncc1,-5%,0%,7%,-2%,?,-5%
COc1ccc(Cn2ccc3nc(C)c(C(=O)NCc4ccc(C)cc4)cc3c2=O)cc1,/,/,/,/,2%,/
CCOC(=O)CSc1nc(-c2ccc3c(c2)OCO3)ccc1C#N,2.5µM*,?,11%,?,5.4µM*,0.79µM*
